# Bioassay records: PubChem, several laboratories
# The list is not random: actives were taken first. Their share in the collection is about 2.8%.
# Furin inh: blocks human furin protease activity. inhibition, % at 20 µM or 30 µM. P09958. purified furin, fluorogenic substrate cleavage. 0.061% of 220,000 active; in the data active means inhibition above about 25%
# EP2 mod: EP2 receptor (human) modulation; P43116; EP2-expressing cells, cAMP HTRF FRET, PGE2 co-stimulation; induction, % at 25 µM; 0.83% of 260,000 active; AID 940;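 active means compounds whose cAMP rise, as percent of the full-agonist control response, exceeds 60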;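 further: rat C6 glioma line stably carrying human EP2 under a CMV promoter; the protocol text gives 20 µM as final concentration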
# NCF1 inh: p47phox (human) inhibition; inhibition, % at 24.7 µM; p47phox/p22phox peptide binding, fluorescence polarization, 2 h; 0.53% of 220,000 active; P14598;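 active means inhibition above about 30%, limit read from the data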
# Target sequence (P14598 whole entry, looked up): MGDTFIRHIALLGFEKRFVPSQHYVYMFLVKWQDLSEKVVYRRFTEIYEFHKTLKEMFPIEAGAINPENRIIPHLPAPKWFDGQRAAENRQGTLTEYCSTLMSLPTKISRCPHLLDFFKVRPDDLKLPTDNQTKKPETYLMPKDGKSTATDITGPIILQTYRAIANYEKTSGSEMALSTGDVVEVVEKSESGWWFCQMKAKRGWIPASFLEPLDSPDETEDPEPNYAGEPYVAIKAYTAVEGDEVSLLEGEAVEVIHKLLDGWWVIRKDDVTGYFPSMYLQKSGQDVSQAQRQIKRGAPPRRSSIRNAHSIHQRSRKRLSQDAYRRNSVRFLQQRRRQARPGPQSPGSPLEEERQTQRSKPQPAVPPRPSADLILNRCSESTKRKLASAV
# Wee1 degr inh: inhibitors of human Wee1 degradation. P30291. HeLa Luc-Wee1K328M stability, luciferase luminescence; 100% = proteasome inhibitor MG132 effect. reporter increase, % at 5 µM. 1.2% of 220,000 active;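 active means activation above the mean of all tested compounds plus 3 SD, set per screening run, cut at about 8.8% in these data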;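 further: cells exposed to compound for 20 h before luminescence read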
# HSV augment: increases HSV replication in cells; HSV replication augmentation in cells, fold increase; maximum fold increase; 0.005% of 220,000 active; AID 1956; in the data active means maximum fold increase above about 1.5; inconclusive means no clear call, values can overlap the other calls; tested in PC3 cells
# PGE2 EP2 inh: blocks the human prostaglandin E2 receptor EP2 | 0.52% of 260,000 active | inhibition, % at 25 µM | AID 1422 | C6 glioma cells expressing human EP2, cAMP TR-FRET; cells stimulated with saturating PGE2;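 active means percent inhibition above 40 after rounding to a whole number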;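 further: rat C6 glioma host cells with rolipram phosphodiesterase inhibitor present; the protocol text gives 20 µM as final concentration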
# EP2 cAMP induct: EP2 receptor cAMP induction, counter-screens negative. shares compounds with EP2 mod. C6 glioma EP2 cells, cAMP HTRF induction; plus low (about EC15) PGE2 agonist. calls only at 20 µM (by protocol). 47% of 1,300 active;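 active means cAMP induction above 50% in the main assay while under 30% in all four parallel counter assays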;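 further: rat C6 glioma cells stably expressing human EP2 receptor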
# Numbers stand for hits; . = inactive; ? = inconclusive; / = no result given; + = active, no number; ! = not active in a repeat.
SMILES,Furin inh,EP2 mod,NCF1 inh,Wee1 degr inh,HSV augment,PGE2 EP2 inh,EP2 cAMP induct
CCN=C1S/C(=C\c2ccc(O)c(OCC)c2)C(=O)N1CC,.,81,.,.,.,.,.
CC[C@@H](Cn1nc(-c2cccs2)oc1=O)NC(=O)c1cnn2c(C(F)F)cc(C)nc12,/,.,/,/,/,.,/
O=C(CSc1ncc(-c2ccccc2)n1CC1CCCO1)Nc1cccc2ccccc12 (centres undefined),/,.,/,/,/,.,/
CCCSc1ncnc2sc(C)c(C)c12,.,.,.,.,.,.,.
COCCNC(=O)N1CCOCC1,/,.,/,/,/,.,/
CCOc1cc(NC(=O)C2CCCO2)c(OCC)cc1NC(=O)c1ccc(F)cc1 (centres undefined),/,.,/,/,/,.,/
COc1ccc([C@@H]2CN(C(=O)C3CCCCC3)C[C@H]2C(=O)O)cc1,/,.,/,/,/,.,/
COc1ccc(C2CC(c3ccccc3)=NN2C(=O)c2cccs2)cc1 (centres undefined),.,.,.,.,.,.,/
CC1(C)CC[C@]2(C(=O)O)CC[C@]3(C)C(=CCC4[C@@]5(C)CC[C@H](O)[C@@](C)(CO)C5CC[C@]43C)C2C1 (some centres undefined),/,.,/,/,/,.,/
Cc1nc(NC2CCN(S(=O)(=O)c3ccc(C(F)(F)F)cc3)CC2)[nH]c(=O)c1C,/,.,/,/,/,.,/
Cn1c(=O)n(C)c2cc(CN(CCCn3ccnc3)Cc3cccc(F)c3)ccc21,/,.,/,/,/,.,/
c1ccc(Oc2nc3ccccc3n3cccc23)cc1,.,65.3,.,.,.,.,.
CCOc1ccccc1NC(=O)CSc1ncnc2c1oc1ccccc12,.,.,.,.,.,.,/
COc1cc(C=O)ccc1OC(=O)c1ccc(C(C)C)cc1,.,74.3,.,.,.,.,.
NC(=O)CSc1nc(-c2ccccc2)nc2c1CCCC2,.,.,.,.,.,.,/
COc1ccc(-c2noc(-c3ccccc3-c3ccccc3)n2)cc1OC,.,77.2,.,.,/,/,+
CCOC(=O)CNC(=O)c1ccc2c(c1)OCCO2,.,69.1,.,.,.,.,.
CCOc1ccccc1Cn1c(=O)oc2ccc(C)cc21,.,77,.,.,.,.,+
CCOP(=O)(OCC)c1nc(-c2ccccc2)oc1NCc1ccccc1,.,80.8,.,.,.,.,+
CCCCCc1ccc(-c2ccc(=O)[nH]n2)cc1,.,89.4,.,.,/,/,.
COc1ccc(OC)c(C2=Nn3c(nnc3-c3ccco3)SC2)c1,.,74,.,.,.,.,+
CCn1c2ccc(OC)cc2c2nc3ccccc3nc21,.,.,.,.,.,.,.
Cc1cc(C)n2cnnc2n1,.,.,.,.,.,.,/
COC(=O)c1sc2nc(-c3ccccc3)c3c(c2c1N)CCCC3,.,72.6,.,.,.,.,.
Cn1c(Cc2ccccc2)nnc1SCC(=O)N1CCN(c2ccccc2)CC1,.,.,.,.,.,.,/
SMILES,Furin inh,EP2 mod,NCF1 inh,Wee1 degr inh,HSV augment,PGE2 EP2 inh,EP2 cAMP induct
CCCC1=C(C(=O)OCC)C(c2cccs2)C(C#N)=C(N)O1 (centres undefined),.,62.8,.,.,.,.,.
CCOc1ccc(S(=O)(=O)Nc2ccccc2SC)cc1,.,.,.,.,.,.,/
O=C(Nc1ccc(Cl)cc1)c1snc2c(=O)[nH]cnc12,/,.,/,/,/,.,/
CCc1ccccc1NC(=S)N(Cc1ccco1)C(C)c1cccs1 (centres undefined),.,.,.,.,.,.,.
CC1CCN(C(C)C(=O)Nc2ccccc2-c2ccccc2)CC1 (centres undefined),.,82,.,.,.,.,+
Cc1cc(-c2cnc(C)nc2C2CCCN(CC(=O)Nc3ccc4c(c3)OCO4)C2)on1 (centres undefined),/,.,/,/,/,/,/
CCS(=O)(=O)Nc1ccc(-c2cc(-c3ccccc3)c3cc(C)ccc3n2)cc1,.,.,.,.,.,.,/
Cc1ccccc1NC1=C/C(=N\S(=O)(=O)c2cccs2)c2ccccc2C1=O,.,.,.,.,.,.,/
CNC(=O)Nc1ccc2nc(C)oc2c1,.,.,.,.,.,.,/
Nc1ccc(-c2nc3ccc(-c4nc5ccccc5o4)cc3[nH]2)cc1,.,.,.,.,.,73.0,/
C=CCn1c(N2CCC(C(=O)NCCc3cnc[nH]3)CC2)nc2ccccc21,/,.,/,/,/,/,/
NC(=O)c1sc2nc(N3CCCCC3)c3c(c2c1N)CCCC3,.,76.3,.,.,.,.,+
CCc1nc(SCC(=O)Nc2nc3c(s2)CCCC3)c2ccccc2n1,.,87,.,.,.,.,.
NC(=O)c1c(NC(=O)c2ccc3ccccc3c2)sc2c1CCCC2,/,.,/,/,/,.,/
Cc1c(C#N)c(N)nc(SCC(N)=O)c1C#N,/,.,/,/,/,.,/
Cn1c(=O)c2c(nc(Br)n2CC(=O)O)n(C)c1=O,/,.,/,/,/,.,/
CCCSc1ncnc2c1oc1ccccc12,.,66.3,.,.,.,.,.
CCOC(=O)c1c(-c2cccc([N+](=O)[O-])c2)csc1N,.,.,.,.,.,.,/
CCc1ccc(/C=N/NC(=O)c2cc(C3CC3)nc3ccccc23)s1,.,.,.,10.5,.,.,/
NS(=O)(=O)c1cc2c(cc1Cl)NC(c1ccccc1)NS2(=O)=O (centres undefined),/,.,/,/,/,.,/
Cc1ccc(-c2nnn(CC(=O)N(Cc3cccs3)C(C(=O)NC3CCCC3)c3ccncc3)n2)cc1 (centres undefined),.,72.0,.,.,.,.,.
COc1ccc(-n2c(COc3cccc4ccccc34)nnc2SCC(=O)NCc2ccco2)cc1,.,66,.,.,.,.,.
Cc1ccc(C)n1-c1ccc(N(C)C)cc1,.,66.0,.,.,/,.,.
CC(=O)c1c(COC(=O)c2ccc(F)cc2)nc2ccccc2[n+]1[O-],.,.,.,.,.,.,/
COc1cc2c(cc1OC)CN(c1ccc(-c3ccccc3OC)nn1)CC2,.,65.2!,.,.,.,.,.
SMILES,Furin inh,EP2 mod,NCF1 inh,Wee1 degr inh,HSV augment,PGE2 EP2 inh,EP2 cAMP induct
CCCC(c1nnnn1C1CCCCC1)N(CCc1ccccc1)Cc1cc2cc(C)ccc2[nH]c1=O (centres undefined),/,.,/,/,/,.,/
O=C1NC(CC(=O)N2CCC(C(=O)c3nc4ccccc4s3)CC2)c2ccccc21 (centres undefined),/,.,/,/,/,/,/
Cc1ccc2nc(-c3ccncc3)cc(-c3ccccc3)c2c1,.,92,.,.,.,.,+
COCCCNC(=S)N(Cc1ccc(F)cc1)Cc1cc2c(C)cc(C)cc2[nH]c1=O,/,.,/,/,/,.,/
c1ccc(-c2nc(N3CCCCC3)nc3ccccc23)cc1,.,.,.,.,.,.,/
Cc1ccc(S(=O)(=O)N(CC(=O)N=Nc2c(O)[nH]c3ccccc23)c2ccc(C)c(C)c2)cc1,.,67,.,.,.,.,+
FC(F)(F)c1cc(-c2ccccc2)nc(N2CCOCC2)n1,.,65,.,.,.,.,.
